Compound activity from PubChem BioAssay.
The entries come from a sample that favours hits as a whole.
RMI FANCM FP = blocks RMI1/RMI2 complex binding to FANCM MM2 peptide | Fluorescence polarization, RMI core complex with F-MM2 peptide; stronger effect = lower value | AID 1159607 | FP signal (polarization) at 33 µM | 0.58% of 70,000 active; in the data active = FP signal below about 40
Each line names hits and unclear results; the compound was inactive in the other large screens; ! = repeats disagree.

CC(=O)N1CCc2c(sc(NC(=O)CS(=O)(=O)c3ccc(Cl)cc3)c2C(N)=O)C1	RMI FANCM FP 15
Cc1cc(Nc2ccc(S(=O)(=O)Nc3nccs3)cc2)c2ccc(C(F)(F)F)cc2n1	none
Cc1csc(-c2cc3ccc(OC(=O)N4CCOCC4)cc3oc2=O)n1	none
Cc1ccc(S(=O)(=O)Nc2cc(C(C)(C)C)sc2C(N)=O)cc1	none
Cc1cc(NC(=O)c2cc3ccccc3oc2=O)on1	none
O=C1c2cccc3c([N+](=O)[O-])ccc(c23)C(=O)N1Cc1cccnc1	none
COc1ccccc1OCC(O)CN1CCNCC1 (stereo unspecified)	none
CCN1CCc2c(sc(NC(=O)CCS(=O)(=O)c3ccc(F)cc3)c2C(N)=O)C1	RMI FANCM FP 37
O=C(CC1CSc2nc3c(cnn3-c3cccc(Cl)c3)c(=O)n21)Nc1ccccn1 (stereo unspecified)	none
Cc1cc(-c2nnc(NC(=O)c3ccccc3F)o2)nn1C	none
CCCCC(=O)Nc1sc2c(c1C(N)=O)CCN(C(C)=O)C2	none
CC(C)(C)c1ccc(S(=O)(=O)NCc2ccco2)cc1	none
Cc1ccc(N=C2NC(=O)/C(=C/c3cccnc3)S2)cc1	none
O=C(CCc1ccc(O)cc1)N/N=C\C=C\c1ccccc1	none
CCOC(=O)N1CCc2c(sc(NC(=O)CCSc3ccc(Cl)cc3)c2C(N)=O)C1	none
CC(C)Oc1ccccc1Oc1ccc(N)cn1	none
Cc1cccc(Nc2ccccc2C(=O)O)c1C	RMI FANCM FP 25!
C(=NCCc1ccccc1)c1ccccc1	none
CCCC(=O)NCCc1ccc2c(c1)CCCN2CCC	none
COC(=O)c1ccc2nc(NC(=O)c3ccc(N(C)C)cc3)sc2c1	RMI FANCM FP -15
O=c1[nH]nc(SCc2cccc(F)c2)n2nc(-c3ccc(F)cc3)cc12	none
CC(C)Oc1ccc(C(=O)Nc2nnc(-c3ccc4c(c3)OCO4)o2)cc1	none
CC(=O)ON1C(=O)c2cccc3c([N+](=O)[O-])ccc(c23)C1=O	RMI FANCM FP -6
COc1cccc(/C=C(/C#N)c2nc3c(s2)CCCC3)c1OC	none
Cc1nnsc1C(=O)NNS(=O)(=O)c1c(C)noc1C	none
O=C(Nc1ccc2c(c1)CN(C(=O)c1ccccc1)CC2)c1ccco1	none
NC(=O)c1c(NC(=O)CS(=O)(=O)c2ccccc2)sc2c1CCN(Cc1ccccc1)C2	RMI FANCM FP 21
CCCCOc1ccccc1/C=C1/SC(N2CCOCC2)=NC1=O	none
Cc1c(C)c(C)c(C(=O)CCc2cccc(N=Cc3cc(Cl)cc(Cl)c3O)c2)c(C)c1C	none
CCOC(=O)c1c(NC(=O)CSc2nc(-c3ccc(OC)cc3)cs2)sc2c1CCCC2	none
COc1ccc(S(=O)(=O)NCCNC(=O)c2ccc(NC(C)=O)cc2)cc1C	none
CC(=O)c1ccc(Cl)c(N=Cc2cc(Cl)cc(Cl)c2O)c1	RMI FANCM FP 34
COC(=O)c1ccc2nc(NC(=O)c3ccnn3C)sc2c1	none
CN(C)C(CNS(=O)(=O)c1ccccc1[N+](=O)[O-])c1ccco1 (stereo unspecified)	none
Nc1cc(S(=O)(=O)N2CCCCCC2)ccc1Cl	none
CC(NC(=O)c1cc([N+](=O)[O-])cc([N+](=O)[O-])c1)C12CC3CC(CC(C3)C1)C2 (stereo unspecified)	none
CCOc1ccc(CC(=O)Nc2c(C)nc3sc(C)c(C)n3c2=O)cc1	none
CC(C)N1CCc2c(sc(NC(=O)CN3C(=O)c4ccccc4C3=O)c2C(N)=O)C1	RMI FANCM FP -4
O=C(CS(=O)(=O)c1ccc(Cl)s1)N1CCN(c2ccccc2F)CC1	none
COc1ccc(NC(=O)c2ccc(SC)cc2)c2ccccc12	none
Nc1ncncc1-c1ccc(Cl)cc1	none
CC(=O)O[C@H]1C[C@@H]2CC[C@@H]3[C@H](CC[C@@]4(C)[C@H]3C[C@H]([N+]3(C)CCCCC3)[C@@H]4OC(C)=O)[C@@]2(C)C[C@@H]1[N+]1(C)CCCCC1	none
CCC(=O)O[C@H]1[C@H](O[C@@H]2[C@@H](C)[C@H](O[C@H]3C[C@@](C)(OC)[C@@H](O)[C@H](C)O3)[C@@H](C)C(=O)O[C@H](CC)[C@@](C)(O)[C@H](O)[C@@H](C)C(=O)[C@H](C)C[C@@]2(C)O)O[C@H](C)C[C@@H]1N(C)C	none
O=C(CCc1nc2sc3c(c2c(=O)[nH]1)CCCCC3)N1CCN(Cc2ccc3c(c2)OCO3)CC1	RMI FANCM FP 28
CN1CCN2c3ncccc3Cc3ccccc3C2C1 (stereo unspecified)	none
CC1CCc2oc3c(cc(NS(=O)(=O)c4ccc(Br)cc4)c4ccccc43)c2C1 (stereo unspecified)	none
O=C(Nc1csc(-c2ccc(Oc3ccc(-c4nc(NC(=O)c5ccc(S(=O)(=O)N6CCOCC6)cc5)cs4)cc3)cc2)n1)c1ccc(S(=O)(=O)N2CCOCC2)cc1	RMI FANCM FP 9
O=C(C1=C(Cl)c2cccc3cccc(c23)C1=O)c1ccccc1	none
COc1ccc(CC(=O)NCC(c2ccsc2)N2CCCC2)cc1 (stereo unspecified)	none
Cc1cccc(NC(=O)C(=O)NCC(c2ccc3c(c2)CCCN3C)N2CCCCC2)c1 (stereo unspecified)	none
C=CCNC(=S)NNC(=O)CSc1nc2ccccc2[nH]1	none
O=C(NCCn1nc(-c2ccncc2)ccc1=O)Nc1ccccc1	none
COc1ccccc1OCC(=O)Nc1ccc2c(c1)N(C)C(=O)C(C)(C)CO2	none
CCCN1CCCc2cc(CCNS(=O)(=O)CC(C)C)ccc21	none
Cc1ccc(C)c(S(=O)(=O)N=C2C=C(Cl)C(=O)c3ccccc32)c1	RMI FANCM FP 20
CCOC(=O)Cn1c(-c2cccnc2)nc(-c2ccccc2)c1-c1ccccc1	none
NC(=O)C1CCN(C(=O)CCc2nc3sc4c(c3c(=O)[nH]2)CCCCC4)CC1	none
CCOC(=O)N1CCc2c(sc(NC(=O)CS(=O)(=O)c3ccc(C)cc3)c2C(N)=O)C1	none
O=C(Cn1c(-c2ccncc2)nc2ccccc21)NCc1ccco1	none
O=C(OCc1cc(-c2cccs2)on1)c1cccc(F)c1	none
Cc1ccc(S(=O)(=O)N=Cc2cccc([N+](=O)[O-])c2)cc1	none
C=CCN(CC=C)S(=O)(=O)c1ccc(C(=O)Nc2cccc(-c3nc4ccccc4[nH]3)c2)cc1	none
CCCN1CCCc2cc(CCNC(=O)C(=O)Nc3ccccc3OCC)ccc21	none
Nc1sc(-c2ccccc2)cc1C(=O)Nc1ccc(F)cc1	none
O=C1C([N+](=O)[O-])=C(O)c2cccc3cccc1c23	RMI FANCM FP -1
CCOC(=O)c1ccc(N2CCOCC2)c(N=Cc2cc(Cl)cc(Cl)c2O)c1	RMI FANCM FP 15
O=C(Oc1ccccc1)c1ccc(Br)cc1	none
CC1CCc2oc3c(cc(NS(=O)(=O)c4cccs4)c4ccccc43)c2C1 (stereo unspecified)	none
Cc1ccc(C(=O)NCC(c2ccsc2)N2CCCC2)cc1C (stereo unspecified)	none
Oc1c(Cl)cc(Cl)cc1C=Nc1ccc2n[nH]nc2c1	RMI FANCM FP 25
CCN1CCCC1CNC(=O)c1cc(S(N)(=O)=O)ccc1OC (stereo unspecified)	RMI FANCM FP 2!
CC(C)(C)[C@]1(O)CCN2C[C@H]3c4ccccc4CCc4cccc(c43)[C@@H]2C1	RMI FANCM FP 43!
